Assay outcomes as filed in PubChem BioAssay.
MazF activator – activators of E. coli MazEF toxin-antitoxin RNase; FAM/BHQ RNA-DNA oligo cleavage fluorescence, 5 h; P0AE70; actives 0.32% (n = 350,000); AID 504720; activation, % at 20 µM; in the data active = activation above about 50%
Target sequence (P0AE70 whole entry, looked up): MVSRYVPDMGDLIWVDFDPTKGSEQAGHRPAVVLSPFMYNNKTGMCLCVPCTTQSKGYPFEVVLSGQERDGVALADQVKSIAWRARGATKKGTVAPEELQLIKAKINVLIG
Autofluor counter – counter-screen for toxin protease inhibitors: compound fluorescence. compound autofluorescence counterscreen, microsphere flow cytometry; hits give high values. fluorescence intensity (no concentration beside the values). actives 3.1% (n = 360,000). AID 624483; in the data active = fluorescence intensity above about 16000; inconclusive = no clear call, values can overlap the other calls
BoNT-A LC inh2 – blocks Botulinum neurotoxin A light chain protease. multiplex microsphere protease substrate cleavage, flow cytometry. AID 588499. inhibition, % at 10 µM. actives 0.17% (n = 360,000); also: plate controls were buffer without enzyme for full effect and enzyme alone for no effect
BoNT-F LC inh – BoNT F light chain protease inhibition; Multiplex microsphere protease cleavage assay, flow cytometry; inhibition, % at 10 µM; actives 0.22% (n = 360,000); AID 588497; in the data active = inhibition above about 35%, passing the limit was not always enough; inconclusive = no clear call, values can overlap the other calls; also: plate controls were buffer without enzyme for full effect and enzyme alone for no effect
Anthrax LF inh2 – anthrax lethal factor protease inhibition; P15917; multiplex microsphere protease cleavage assay, LF; inhibition, % at 10 µM; actives 0.12% (n = 360,000); also: plate controls were buffer without enzyme for full effect and enzyme alone for no effect
The depositor's hits bear a star; i = inactive; ? = inconclusive; . = not tested or not shown. An excerpt weighted towards active compounds, which were near 3.6% of everything screened. Rule as the data show it, unless noted: active = inhibition above about 30%; inconclusive = no clear call, values can overlap the other calls; inactive = below that.

SMILES	MazF activator	Autofluor counter	BoNT-A LC inh2	BoNT-F LC inh	Anthrax LF inh2
COCCNc1nc2c(c(=O)n(Cc3ccc(OC)cc3)c(=O)n2C)n1C	9	22936*	-1	-2	-3
CCCCCCC1CC(C)(/C(C)=N/NC(N)=O)OC1=O (configuration not stated)	-3	18949*	5	6	2
CC1(C(=O)NCc2cccc3ccccc23)CCN1C(=O)Cc1ccc(-c2ccccc2)cc1 (configuration not stated)	.	2968	0	4	-1
CCCS(=O)(=O)NC(=O)C1(C)CCCN(C(=O)c2ccccc2)C1 (configuration not stated)	.	3028	0	-1	-1
CCOC(=O)CNC(=O)COc1coc(CN2CCN(c3ccccc3F)CC2)cc1=O	11	6143	38*	1	0
NC(CO)C(=O)NNCc1ccc(O)c(O)c1O (configuration not stated)	223*	5923	-3	-9	-21
COc1ccc(C(=O)COC(=O)CCN=C2NS(=O)(=O)c3ccccc32)cc1OC	-4	20801*	0	0	-2
O=C(O)c1ccccc1C(=O)Nc1ccc(Nc2ccccc2)cc1	-7	3663	0	-31	-8
Cc1cc(C)cc(NS(=O)(=O)c2ccc3c(c2)C(C)(C)C(=O)N3C)c1	5	4449	1	-6	0
CCOC(=O)c1cn2nc(-c3ccc(OCC)cc3)cc2nc1C1CCN(C(=O)OC(C)(C)C)CC1	-3	9697	0	-3	-4
CCCCNc1c2c3c(cccc3n(C)c1=O)C(=O)c1ccccc1-2	i	8728	74*	50*	56*
C/C(=N/NS(=O)(=O)c1ccc(Br)cc1)c1c[nH]c2ccccc12	33	4711	-2	-10	-4
CN(C)c1ccc(C(=O)C=Cc2ccc([N+](=O)[O-])cc2)cc1	9	3795	1	-4	0
CS(=O)(=O)Nc1ccc(C(=O)Nc2ccccc2C(=O)N2CCCC2)cc1	8	20057*	1	-1	-1
CC(=O)NC1C(=O)N(CC(C)C)c2ccccc21 (configuration not stated)	0	21274*	-5	-4	1
Cn1c(SCC(N)=O)nnc1-c1cnccn1	1	4360	-1	-5	-4
CC(CC1CC(C)(C)OC1=O)C(=O)Nc1nncs1 (configuration not stated)	1	20331*	?	11	-4
COc1ccc(CNc2oc(C)nc2C#N)cc1	10	20862*	?	-4	1
COc1ccc(Cn2c(=O)[nH]c3cc(C(=O)NCc4ccc5c(c4)OCO5)ccc3c2=O)cc1	182*	4465	-1	-2	1
O=C(NN1C(=O)/C(=C/c2cccs2)SC1=S)c1ccccc1	-4	8439	10	41*	22
CCOC(=O)c1ccc(N(CCC2CO2)S(=O)(=O)c2ccc(C)cc2)cc1 (configuration not stated)	-10	2933	0	0	-7
O=C(Cc1coc2ccc3ccccc3c12)NCc1ccccc1	-1	20707*	-2	-3	-1
CCC(=O)N1CCN(c2cc(N3CCCC3)c(F)cc2[N+](=O)[O-])CC1	8	3967	0	-1	-2
COc1ccc(CC(=O)OCC(=O)NC2CCCCC2)cc1OC	7	3887	0	-2	-3
CC(=O)c1ccc(NC(=O)CSC(C)C)cc1	5	22011*	0	2	0
SMILES	MazF activator	Autofluor counter	BoNT-A LC inh2	BoNT-F LC inh	Anthrax LF inh2
COc1cc(CN2C(=O)NC(=O)C3(Cc4cc(C)ccc4N(C)C3)C2=O)cc(OC)c1 (configuration not stated)	-10	22009*	0	-2	-2
CCOC(=O)c1cc2c(=O)n3ccccc3nc2n(C)c1=NC(=O)c1c(-c2c(F)cccc2Cl)noc1C	9	5351	17	-2	15
CC1(C)OC(=O)N(CCc2ccccc2)C1(C)O (configuration not stated)	-3	25029*	-4	-7	-2
Clc1ccc(Cc2ccc(Cl)nn2)c(Cl)c1	1	23303*	0	-3	1
O=C1CCCCCCC(=O)[C@H](O)C[C@H](c2ccccc2)O1	.	6059	0	8	6
CCOC(=O)c1ccc(CC(=O)c2ccc(O)c(O)c2O)o1	-10	2357	-1	-4	-5
Cc1cc(CNC(=O)Cc2c(F)cccc2Cl)nn1C	1	19997*	0	2	-3
N#Cc1nc(COc2ccc(F)cc2)oc1N1CCC(Cc2ccccc2)CC1	-10	16803*	-1	-3	-5
CCc1nc2c(OCc3ccccc3C)cccn2c1N(C)C(=O)C1CC1	.	4158	0	-1	-4
Cc1onc(-c2ccccc2Cl)c1C(=O)Nc1cccnc1	-6	20230*	1	0	1
CCCCCCSc1ccc([C@@H]2[C@@H]3C(=O)N(C)C(=O)[C@@H]3[C@]3(C(=O)OC)CCCCN23)cc1	-18	3796	0	-9	-3
Cn1c(O)c(C=Nc2ccc(N3CCOCC3)cc2)c(=O)n(C)c1=S	-40	2833	1	4	3
COc1ccc(C)cc1NC(=O)CSc1nnc(-c2ccccn2)n1Cc1ccco1	3	21479*	?	-8	-1
O=c1cc2c(=O)oc3cc(O)c(O)oc3c2c(O)c1O	55*	3521	-3	-7	-21
O=S(=O)(c1ccc(F)cc1)N1CCC(n2cnc3ccccc32)CC1	7	3877	-2	-25	-12
Nc1ccc(N2CCN(C(=O)c3ccco3)CC2)cc1	10	20148*	5	-12	-4
CN(Cc1ccccc1)C(=O)NC1CCCCC1	-4	22110*	?	-11	1
COC(=O)C1=NN(c2ccccc2)C2(S1)SC(C(C)=O)=C(C)N2c1ccccc1 (configuration not stated)	0	4177	-1	-9	0
Cc1ccc(S(=O)(=O)N(CC(=O)Nc2ccc(C(N)=O)cc2)C(=O)N2CCN(C)CC2)cc1	5	6750	-4	?	-2
CC(C)CC(C(=O)NCC1CCCO1)N(C(=O)Cn1nnc(-c2ccc(F)cc2)n1)c1ccccc1F (configuration not stated)	-1	21995*	-3	-9	-5
COc1ccc(C)cc1NC(=O)COCC(=O)O	1	20410*	0	0	0
O=C(COC(=O)c1ccc2ccccc2n1)Nc1ncc(C(F)(F)F)cc1Cl	1	22793*	-1	2	3
CC(=NNC(=S)N1CCN(c2ccccn2)CC1)c1nccs1	12	3551	16	30	31*
Nc1ccc(C(=O)Nc2nc3ccccc3s2)cc1	2	5494	0	-8	3
C=CCN(C(=O)Nc1ccc(F)cc1)C1CC(=O)N(c2ccc(OC)cc2)C1=O (configuration not stated)	6	21431*	4	3	-6
O=c1cc(O)c2c(=O)n(-c3ccccc3)c3ccccc3c2o1	12	4355	1	10	2
O=C(Nc1ccc(Cn2cccn2)cc1)c1ccc(COc2ccc(Br)cc2)cc1	-18	4139	1	4	-2
CCCS(=O)(=O)NC(=O)C1(C)CCN(C(=O)c2c(-c3ccccc3)noc2C)C1 (configuration not stated)	.	3447	0	-1	-4
